Source: the supplement of paper PMC8253809

Experiments:
Test in all cases: growth inhibition (% activity, log2 RLU normalised to DMSO / staurosporine); higher = more growth inhibition
Conditions in all cases: 33 µM
DIPGX29 = test system: DIPGX29 (H3.3 K27M diffuse intrinsic pontine glioma line)
Summary of the method: (§1)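 The growth-inhibition value comes from CellTiter-Glo luminescence, log2-transformed, normalised per plate to % activity between solvent and positive control wells, and taken as the median over replicates. Treatment of pHGG cell lines and H9-derived neural stem cells with approved drugs was at a single final concentration of about 33 μM, in triplicate, for 7 days at 37 °C, 5% CO2.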

DIPGX37 = test system: DIPGX37 (H3.3 K27M diffuse intrinsic pontine glioma line)
Summary of the method: as §1

DIPGX7 = test system: DIPGX7 (H3.3 K27M diffuse intrinsic pontine glioma line)
Summary of the method: as §1

DIPGX9 = test system: DIPGX9 (diffuse intrinsic pontine glioma line)
Summary of the method: as §1

HGGX39 = test system: HGGX39 (paediatric high-grade glioma line)
Summary of the method: as §1

HGGX6 = test system: HGGX6 (H3.3 G34R paediatric high-grade glioma line)
Summary of the method: as §1

HNSC = test system: HNSC
Summary of the method: as §1

SUDIPGIV = test system: SUDIPGIV (diffuse intrinsic pontine glioma line)
Summary of the method: as §1

SUDIPGVI = test system: SUDIPGVI (diffuse intrinsic pontine glioma line)
Summary of the method: as §1

SUDIPGXIII = test system: SUDIPGXIII (diffuse intrinsic pontine glioma line)
Summary of the method: as §1

SMILES | growth inhibition (DIPGX29) | growth inhibition (DIPGX37) | growth inhibition (DIPGX7) | growth inhibition (DIPGX9) | growth inhibition (HGGX39) | growth inhibition (HGGX6) | growth inhibition (HNSC) | growth inhibition (SUDIPGIV) | growth inhibition (SUDIPGVI) | growth inhibition (SUDIPGXIII)
CC(=O)O[C@H]1CC[C@@]2(C)C(=CC[C@@H]3[C@@H]2CC[C@]2(C)C(c4cccnc4)=CC[C@@H]32)C1 | 0.369% | -0.0357% | -0.259% | 0.906% | 2.75% | -0.409% | -1.27% | -0.864% | -0.189% | -0.391%
CN1CCN(c2c(F)cc3c(=O)c(C(=O)O)cn4c3c2OCN4C)CC1 | 0.647% | 0.371% | 3.3% | 2.03% | 2.92% | 3.21% | 2.71% | 1.21% | 4.19% | -0.0388%
Cc1nnc(C(C)C)n1C1C[C@H]2CC[C@@H](C1)N2CC[C@H](NC(=O)C1CCC(F)(F)CC1)c1ccccc1 (stereo in doubt) | 0.752% | 1.42% | 6.87% | 1.45% | 1.14% | -3.69% | 45.9% | -0.251% | -0.429% | -1.27%
COc1c(N2C[C@@H]3CCCN[C@@H]3C2)c(F)cc2c(=O)c(C(=O)O)cn(C3CC3)c12 | 0.967% | 2.87% | 5.33% | 1.28% | 3.99% | 2.07% | 2.61% | 0.935% | 2.05% | -1.1%
CO[C@H]1C(=O)[C@]2(C)[C@@H](OC)C[C@H]3OC[C@@]3(OC(C)=O)[C@H]2[C@H](OC(=O)c2ccccc2)[C@]2(O)C[C@H](OC(=O)[C@H](O)[C@@H](NC(=O)OC(C)(C)C)c3ccccc3)C(C)=C1C2(C)C | 6.45% | 5.31% | 8.93% | 18.4% | 26.1% | 12.9% | 70.7% | 22.5% | 3.28% | 2.32%
COc1ccccc1N1CCN(CC(O)COc2cccc3ccccc23)CC1 (stereo not given) | 0.825% | 1.5% | 3.11% | 4.27% | 2.32% | 1.78% | 0.281% | -1.37% | 0.873% | -16%
CCN(Cc1ccncc1)C(=O)C(CO)c1ccccc1 (stereo not given) | -2.54% | -1.96% | -1.34% | -0.78% | -1.19% | 0.149% | -4.87% | -1.01% | -0.507% | -1.24%
Cc1ccc(C(=O)C(C)CN2CCCCC2)cc1 (stereo not given) | 0.542% | 0.69% | 0.522% | 0.564% | 1.58% | 2.83% | -0.193% | -0.938% | -0.166% | 0.909%
C[C@H](Cn1cnc2c(N)ncnc21)OCP(=O)(O)O | -1.46% | -3.07% | -1.11% | -0.823% | -1.24% | -0.0212% | -0.925% | -2.6% | -0.383% | 0.192%
CC(=O)NS(=O)(=O)c1ccc(N)cc1 | 0.584% | 1.84% | 0.329% | 0.364% | 1.9% | 2.46% | -1.34% | -0.27% | 0.507% | 0.27%
CC(C)(C)NC(=O)[C@H]1CC[C@H]2[C@@H]3CC[C@H]4NC(=O)C=C[C@]4(C)[C@H]3CC[C@]12C | 1.8% | 1.06% | 2.69% | 0.827% | 2.11% | -0.348% | 4.13% | 0.54% | 1.81% | 0.754%
CO[C@H]1C[C@@H]2CC[C@@H](C)[C@@](O)(O2)C(=O)C(=O)N2CCCC[C@H]2C(=O)O[C@H]([C@H](C)C[C@@H]2CC[C@@H](OCCO)[C@H](OC)C2)CC(=O)[C@H](C)/C=C(\C)[C@@H](O)[C@@H](OC)C(=O)[C@H](C)C[C@H](C)/C=C/C=C/C=C/1C | 4.26% | 2.47% | 3.53% | 14% | 8.9% | 7.45% | 7.71% | 1.16% | 10.5% | 1.36%
CN1CCN2c3ncccc3Cc3ccccc3C2C1 (stereo not given) | -2.74% | -1.56% | -0.7% | -1.19% | 1.93% | -2.31% | 2.94% | -0.123% | -5.43% | -0.736%
Cn1c(=O)c2[nH]cnc2n(C)c1=O | -2.13% | 0.51% | -0.294% | -0.0831% | -0.447% | 0.444% | -5.61% | -0.366% | -2.69% | -1.98%
COc1cc(Cc2cnc(N)nc2N)cc(OC)c1OC | 1.94% | 3.36% | 1.59% | 1.97% | 3.59% | 2.4% | 0.59% | 2.24% | 2.5% | -1.4%
CCCCCN(C)CCC(O)(P(=O)(O)O)P(=O)(O)O | -3.97% | 2.62% | -1.48% | -0.821% | 0.759% | -3.74% | 5.06% | -4.22% | -0.622% | 0.0777%
COCCCOc1cc(C[C@@H](C[C@H](N)[C@@H](O)C[C@H](C(=O)NCC(C)(C)C(N)=O)C(C)C)C(C)C)ccc1OC | 2.63% | -0.699% | 1.89% | 6.01% | 3.87% | 1.44% | 2.36% | -3.1% | 2.75% | 0.132%
C[C@@H](CN1CC(=O)NC(=O)C1)N1CC(=O)NC(=O)C1 | -0.213% | 0.752% | 1.24% | 0.711% | 0.0185% | -0.816% | 2.52% | -0.536% | -1.35% | -1.67%
CO[C@@]1(NC(=O)C(C(=O)O)c2ccc(O)cc2)C(=O)N2C(C(=O)O)=C(CSc3nnnn3C)CO[C@@H]21 (stereo not given in full) | -1.75% | -0.992% | -0.554% | -0.636% | -0.0428% | 0.31% | -3.08% | -1.1% | 0.787% | -4.5%
N[C@@H](CSCCCO)C(=O)O | -3.76% | -2.47% | 0.0116% | -2.7% | -4.4% | -5.11% | 22.1% | -4.19% | -9.19% | -0.641%
Cc1cccc(C)c1NC(=O)C1CCCCN1C (stereo not given) | 0.788% | 0.607% | -0.12% | 0.0719% | 1.51% | 1.22% | -1.45% | -0.501% | 1.09% | 1.48%
